# Unmarked numbers belong to inactive results.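 The calls were made as follows: active = compounds cutting enzyme signal by half at 10000 nM or lower, the printed EC50; inactive = the rest.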
# Test: optical artefacts in IDE activity readout – biochemical, fluorogenic FRET1 peptide substrate, artefact control for IDE activator project, late-stage follow-up (AID 624035)
# Conditions: recombinant IDE, FRET1 substrate fluorescence, artifact counterscreen
row,Structure (SMILES),EC50 [µM]
1,CCN1CCN(C2=CC3=CC(=C(C#N)C#N)CCC3CC2)CC1 (stereo not drawn),> 10
2,O=c1ccc2c(-c3ccccc3)c3ccc(O)cc3oc-2c1,> 10
3,C/C(CC(=O)Nc1ccc(N(C)C)cc1)=N\NC(=O)c1ccncc1,> 10
4,N#CC(C#N)=C1C=C2C=C(N3CCOCC3)CCC2CC1 (stereo not drawn),> 10
5,CN(C)/C=C1\C=C2C(=O)c3ccccc3N2C1=O,> 10
6,N#CC(C#N)=C1C=C2C=C(N3CCCCCC3)CCC2CC1 (stereo not drawn),> 10
7,CCCCN(C)C1=CC2=CC(=C(C#N)C#N)CCC2CC1 (stereo not drawn),> 10
8,CCN(CC)C1=CC2=CC(=C(C#N)C#N)CCC2CC1 (stereo not drawn),> 10

# Reference: PubChem BioAssay AID624035 (The Scripps Research Institute Molecular Screening Center, 2012)
